The text below walks through data of PubChem BioAssay (NCATS).

Values joined by “and” are separate entries in the source; they are usually repeats but may differ in a detail not shown here. Equal entries are not always repeated. Records with an inconclusive call do not appear. Entries that show only a call come without a potency. Active and inactive are the calls of the source. Calls follow the shape of the dose curve; as a rule, active = well fitted curve in the direction sought with a large enough effect; inconclusive = small, poorly fitted or top-dose-only effect, or another doubt; inactive = no such curve, though single readings can be large; an effect the other way counts as inactive or inconclusive.

Cytochrome P450 3A4 (Homo sapiens), sequence (P08684 whole entry, looked up): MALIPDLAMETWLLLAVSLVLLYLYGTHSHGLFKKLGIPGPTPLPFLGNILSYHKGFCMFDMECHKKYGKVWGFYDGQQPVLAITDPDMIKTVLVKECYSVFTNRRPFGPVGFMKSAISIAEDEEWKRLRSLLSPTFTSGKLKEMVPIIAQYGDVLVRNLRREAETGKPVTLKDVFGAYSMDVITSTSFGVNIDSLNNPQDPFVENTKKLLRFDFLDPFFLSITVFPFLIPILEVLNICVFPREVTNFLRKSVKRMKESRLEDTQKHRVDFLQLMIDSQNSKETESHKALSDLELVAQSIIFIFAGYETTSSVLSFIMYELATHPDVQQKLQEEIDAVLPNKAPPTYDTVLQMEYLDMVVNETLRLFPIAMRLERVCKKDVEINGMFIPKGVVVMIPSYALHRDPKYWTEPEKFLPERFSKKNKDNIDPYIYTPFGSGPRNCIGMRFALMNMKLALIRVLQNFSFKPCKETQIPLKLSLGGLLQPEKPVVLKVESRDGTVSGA
Cytochrome P450 2C19 (Homo sapiens), sequence (P33261 whole entry, looked up): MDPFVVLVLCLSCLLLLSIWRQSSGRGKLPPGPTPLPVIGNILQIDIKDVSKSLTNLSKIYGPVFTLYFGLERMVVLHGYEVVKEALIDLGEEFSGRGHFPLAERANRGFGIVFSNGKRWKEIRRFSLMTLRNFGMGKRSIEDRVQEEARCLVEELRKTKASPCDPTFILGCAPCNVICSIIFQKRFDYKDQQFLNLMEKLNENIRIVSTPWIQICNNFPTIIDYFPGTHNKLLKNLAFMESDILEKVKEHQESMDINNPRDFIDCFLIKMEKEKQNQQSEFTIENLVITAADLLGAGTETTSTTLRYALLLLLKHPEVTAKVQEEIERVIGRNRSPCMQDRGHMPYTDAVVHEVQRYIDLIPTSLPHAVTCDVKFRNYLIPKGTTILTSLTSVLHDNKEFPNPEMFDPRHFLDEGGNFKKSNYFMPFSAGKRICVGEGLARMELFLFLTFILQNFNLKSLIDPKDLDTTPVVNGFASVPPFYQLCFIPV
Cytochrome P450 2C9 (Homo sapiens), sequence (P11712 whole entry, looked up): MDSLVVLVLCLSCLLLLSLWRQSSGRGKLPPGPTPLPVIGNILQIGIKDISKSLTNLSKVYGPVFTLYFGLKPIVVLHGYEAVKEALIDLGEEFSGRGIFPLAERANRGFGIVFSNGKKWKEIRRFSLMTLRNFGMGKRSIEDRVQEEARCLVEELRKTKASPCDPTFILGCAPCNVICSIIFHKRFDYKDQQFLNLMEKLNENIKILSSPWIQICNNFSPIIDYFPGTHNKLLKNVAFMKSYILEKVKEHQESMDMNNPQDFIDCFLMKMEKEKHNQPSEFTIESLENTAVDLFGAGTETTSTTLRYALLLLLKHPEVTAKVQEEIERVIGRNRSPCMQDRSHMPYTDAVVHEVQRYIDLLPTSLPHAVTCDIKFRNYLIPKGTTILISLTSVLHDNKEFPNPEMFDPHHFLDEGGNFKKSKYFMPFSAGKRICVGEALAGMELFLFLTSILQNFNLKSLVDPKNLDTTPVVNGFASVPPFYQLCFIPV
Cytochrome P450 2D6 (Homo sapiens), sequence (P10635 whole entry, looked up): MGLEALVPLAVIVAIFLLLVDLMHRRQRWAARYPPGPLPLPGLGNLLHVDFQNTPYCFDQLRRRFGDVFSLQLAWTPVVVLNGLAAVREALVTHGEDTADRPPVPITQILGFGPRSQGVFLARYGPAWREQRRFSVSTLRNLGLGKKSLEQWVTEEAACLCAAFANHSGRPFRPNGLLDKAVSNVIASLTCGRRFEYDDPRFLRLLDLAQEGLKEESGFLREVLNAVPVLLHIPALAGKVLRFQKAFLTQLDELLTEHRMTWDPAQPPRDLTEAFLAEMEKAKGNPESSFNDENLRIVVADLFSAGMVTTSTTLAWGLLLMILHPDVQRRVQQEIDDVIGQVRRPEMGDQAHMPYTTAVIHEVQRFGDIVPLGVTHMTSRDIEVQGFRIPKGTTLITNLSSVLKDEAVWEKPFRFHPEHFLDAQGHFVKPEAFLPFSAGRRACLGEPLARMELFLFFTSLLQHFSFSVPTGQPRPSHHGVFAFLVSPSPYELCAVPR

For the first assay, the target named is Cytochrome P450 2C9 (Homo sapiens) (UniProt P11712). Kind of assay: qHTS Assay for Inhibitors and Substrates of Cytochrome P450 2C9 (AID 883). Also: nearly all actives have a fitted effect of over 60% in size. Also: potency is read from the fitted curve at half-maximal effect. The note with it: recombinant CYP2C9, luciferin-H luminescence, 60 min; series mostly up to 57.1 µM. In outline:
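Human CYP2C9 (10nM) hydroxylated Luciferin-H (100uM, at its KM) to luciferin in 25mM KPO4. Compound was preincubated 10 min at 37C, then NADPH regeneration started a 60 min reaction at 37C. Luminescence was read after detection reagent, normalized to 57uM sulphaphenazole.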
On the technique in general: qHTS replaces the single test concentration by a dilution series.
`CN(C)CC[C@H](c1ccc(Cl)cc1)c1ccccn1`: the Potency entry was “inactive”.

Regarding `O=c1c(O)c(-c2ccc(O)c(O)c2)oc2cc(O)ccc12`, the Potency is 20 µM (active).

For the compound `COc1ccc([C@@H]2CNC(=O)C2)cc1OC1CCCC1`, the Potency entry was “inactive”.

The target of another assay is Cytochrome P450 3A4 (Homo sapiens) (UniProt P08684). In words: qHTS Assay for Inhibitors and Substrates of Cytochrome P450 3A4 (AID 884). Also: nearly all actives have a fitted effect of over 50% in size. Also: potency is read from the fitted curve at half-maximal effect. The note with it: recombinant CYP3A4, Luciferin-PPXE luminescence; series mostly up to 57.1 µM. An outline of the steps:
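Luminescent readout of luciferin produced by CYP3A4 (20 nM) dealkylation of Luciferin-PPXE, 25 uM (its KM). NADPH-driven reaction ran 60 min at RT after 10 min compound preincubation; data scaled to 57 uM ketoconazole as 100% inhibition.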
Consider `C[C@@]12C(=O)OC(=O)[C@@]1(C)C1CCC2O1`, for which the Potency result was “inactive”.

Regarding `COc1ccc(C(C)=O)c(O)c1`, the Potency is 1.26 µM (active).

Turning to `Cc1ccc(O)c(C(CCN(C(C)C)C(C)C)c2ccccc2)c1` (centres undefined), the Potency result is “inactive”.

With `O=c1c(O)c(-c2ccc(O)c(O)c2)oc2cc(O)ccc12`, the Potency is 39.8 µM (active).

For `OCC(O)C(O)C(O)CO` (centres undefined), the Potency entry is “inactive”.

The target is the same in another assay. In words: qHTS Assay for Activators of Cytochrome P450 3A4 (AID 885). Also: nearly all actives have a fitted effect of over 65% in size. The note with it: recombinant CYP3A4, Luciferin-PPXE luminescence, 60 min; series mostly up to 57.1 µM. An outline of the steps:
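CYP3A4 activity: Luciferin-PPXE O-dealkylation, 25uM substrate, 200mM KPO4, RT throughout. Read-out is luciferase luminescence; higher values reflect activation.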
Take `O=C(O)C=Cc1ccc(Cn2ccnc2)cc1`: the outcome was inactive.

With `COc1ccc2c(c1OC)C(=O)OC2[C@H]1c2c(cc3c(c2OC)OCO3)CCN1C` (some centres undefined), the result was inactive.

As to `COc1ccc(C(C)=O)c(O)c1`, the outcome was inactive.

Regarding `O=c1c(O)c(-c2ccc(O)c(O)c2)oc2cc(O)ccc12`, the outcome was inactive.

For the compound `COc1ccc([C@@H]2CNC(=O)C2)cc1OC1CCCC1`, the outcome was inactive.

`Oc1cc2c(cc1O)C1c3ccc(O)c(O)c3OCC1(O)C2` (centres undefined): the result was inactive.

For the compound `COC(=O)C1C2CC3c4[nH]c5cc(OC)ccc5c4CCN3CC2CC(OC(=O)c2cc(OC)c(OC)c(OC)c2)C1OC` (centres undefined), the outcome was inactive.

Regarding `CCOC(=O)C1=C(C)NC(=S)NC1c1cccc(O)c1` (centres undefined), the outcome was inactive.

Another assay has as its target Cytochrome P450 2D6 (Homo sapiens) (UniProt P10635). Kind of assay: qHTS Assay for Inhibitors and Substrates of Cytochrome P450 2D6 (AID 891). Also: nearly all actives have a fitted effect of over 60% in size. Also: potency is read from the fitted curve at half-maximal effect. The note with it: recombinant CYP2D6, luciferin-ME EGE luminescence; series mostly up to 57.1 µM. In outline: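 Luminescent read-out of luciferin formed by 5 nM human CYP2D6 demethylating 30 uM Luciferin-ME EGE (Km level) over 60 min at room temperature after NADPH regeneration addition. Data normalized to full inhibition by 1.43 uM quinidine.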
For `O=C(O)C=Cc1ccc(Cn2ccnc2)cc1`, the Potency was 0.0794 µM (active).

Consider `COc1ccc2c(c1OC)C(=O)OC2[C@H]1c2c(cc3c(c2OC)OCO3)CCN1C` (some centres undefined), for which the Potency was 15.8 µM (active).

On to `O=c1c(O)c(-c2ccc(O)c(O)c2)oc2cc(O)ccc12`, for which the Potency result was “inactive”.

Turning to `COc1ccc([C@@H]2CNC(=O)C2)cc1OC1CCCC1`, the Potency result is “inactive”.

The target of a further assay is Cytochrome P450 2C19 (Homo sapiens) (UniProt P33261). In words: qHTS Assay for Inhibitors and Substrates of Cytochrome P450 2C19 (AID 899). Also: nearly all actives have a fitted effect of over 60% in size. Also: potency is read from the fitted curve at half-maximal effect. The note with it: recombinant CYP2C19, luciferin-H EGE luminescence; series mostly up to 57.1 µM. An outline of the steps:
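Human CYP2C19 (5nM) with Luciferin-H EGE at 10uM (its KM) in 50mM KPO4 was preincubated with compound for 10 min at 37C. NADPH regeneration started a 60 min 37C reaction. Luciferin was read by luminescence, normalized to 57uM ketoconazole.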
Turning to `COc1ccc2c(c1OC)C(=O)OC2[C@H]1c2c(cc3c(c2OC)OCO3)CCN1C` (some centres undefined), the Potency was 1.26 µM (active) and 316 nM (active) and 398 nM (active).

On to `O=c1c(O)c(-c2ccc(O)c(O)c2)oc2cc(O)ccc12`, for which the Potency entry is “inactive”.

As to `COc1ccc([C@@H]2CNC(=O)C2)cc1OC1CCCC1`, the Potency entry was “inactive”.

Tested on in a further assay: not listed separately
Kind of assay: Confirmation and Secondary Assay for Modulators of Hemoglobin Beta Chain Splicing at IVS2 654 locus (AID 910).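 Also: per-well total GFP intensity by laser scanning cytometry after 2-day treatment.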 The note with it: HeLa EGFP-654 splicing reporter, GFP fluorescence, 48 h; series mostly up to 46.1 µM. An outline of the steps:
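HeLa cells stably carrying EGFP interrupted by mutant beta-globin IVS2-654 intron (CMV-driven) were treated with compound for 2 days at 37C; corrected splicing was scored as total peak GFP intensity per well (488 nm excitation, 500-520 nm emission).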
In the case of `C[C@@]12C(=O)OC(=O)[C@@]1(C)C1CCC2O1`, the result was inactive.

Consider `Cc1cc(O)c2c(c1)C(=O)c1cccc(O)c1C2=O`, for which the compound was classed as inactive.

As to `COc1ccc(C(C)=O)c(O)c1`, the call was inactive.

Consider `Cc1ccc(O)c(C(CCN(C(C)C)C(C)C)c2ccccc2)c1` (centres undefined), for which the compound was called inactive.

As for `O=c1c(O)c(-c2ccc(O)c(O)c2)oc2cc(O)ccc12`, the result was inactive.

On to `Oc1cc2c(cc1O)C1c3ccc(O)c(O)c3OCC1(O)C2` (centres undefined), for which the call was inactive.

In the case of `OCC(O)C(O)C(O)CO` (centres undefined), the result was inactive.

`c1coc(CNc2ncnc3nc[nH]c23)c1`: the compound was called inactive.

Regarding `CCCCCCCCCCCC(CC1OC(=O)C1CCCCCC)OC(=O)C(CC(C)C)NC=O` (centres undefined), the outcome was inactive.

Take `CC(Cc1ccc(O)c(O)c1)(NN)C(=O)O` (centres undefined): the compound was classed as inactive.

Take `CCC(C(=O)O)C1CCC(C)C(C(C)C(O)C(C)C(=O)C(CC)C2OC3(C=CC(O)[C@@]4(CC[C@](C)(C5CC[C@@](O)(CC)C(C)O5)O4)O3)C(C)CC2C)O1` (some centres undefined): the compound was classed as inactive.
